Assay results taken from publication PMC7862700, “An all-to-all approach to the identification of sequence-specific readers for epigenetic DNA modifications on cytosine”.

Legend:
Experiment in all cases: DAPPL (digital affinity profiling via proximity ligation, sequencing); 10 mM Tris-HCl pH 7.5, 50 mM NaCl, 1 mM DTT, 4% glycerol, room temperature, 30 min; GST-TFs on glutathione beads, 16-mer random dsDNA library, 0.1% formaldehyde crosslink after washing; high values mean tight binding
[1] = target: T1, FEV (Homo sapiens, UniProt Q99581 1-238); conditions: protein: recombinant; tags: N-terminal GST; dsDNA, one strand shown
T1 sequence: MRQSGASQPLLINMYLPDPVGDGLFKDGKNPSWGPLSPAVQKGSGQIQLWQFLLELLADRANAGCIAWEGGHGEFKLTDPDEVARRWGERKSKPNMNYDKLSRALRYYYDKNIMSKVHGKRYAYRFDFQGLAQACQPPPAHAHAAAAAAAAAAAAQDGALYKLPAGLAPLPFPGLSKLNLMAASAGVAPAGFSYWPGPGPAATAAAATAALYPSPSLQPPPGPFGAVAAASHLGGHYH
How it was run: (§1)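 A tag-only sample was pooled with DNA-barcoded human transcription factors that had been expressed in yeast as GST fusions and captured on glutathione beads. The pools were incubated for 30 min at room temperature with 200 nmole of a random double-stranded 16-mer DNA library in Tris/NaCl/DTT/glycerol buffer, then washed, crosslinked with 0.1% formaldehyde, proximity-ligated (BsaI/T4 ligase, 1 h, 37 °C), PCR-amplified and sequenced on an Illumina NextSeq500. Binding signal is each hexamer's read frequency for a factor divided by its frequency for the tag-only sample.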

[2] = target: ETV5 (Homo sapiens, UniProt P41161 1-510); conditions: protein: recombinant; tags: N-terminal GST; dsDNA, one strand shown
ETV5, sequence (P41161 whole entry): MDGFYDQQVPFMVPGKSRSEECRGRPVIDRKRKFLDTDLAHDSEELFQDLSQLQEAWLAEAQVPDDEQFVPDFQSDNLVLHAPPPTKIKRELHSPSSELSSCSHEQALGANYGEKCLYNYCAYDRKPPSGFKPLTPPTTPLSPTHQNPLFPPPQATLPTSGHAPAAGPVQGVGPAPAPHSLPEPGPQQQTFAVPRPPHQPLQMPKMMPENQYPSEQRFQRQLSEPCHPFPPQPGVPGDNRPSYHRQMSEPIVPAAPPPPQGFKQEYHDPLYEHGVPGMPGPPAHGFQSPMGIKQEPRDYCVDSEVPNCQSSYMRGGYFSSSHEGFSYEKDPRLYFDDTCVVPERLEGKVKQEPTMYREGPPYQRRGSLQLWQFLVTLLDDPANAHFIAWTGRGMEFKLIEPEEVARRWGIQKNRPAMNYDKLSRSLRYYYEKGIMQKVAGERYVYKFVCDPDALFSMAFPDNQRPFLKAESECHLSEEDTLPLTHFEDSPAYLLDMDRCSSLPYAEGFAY
How it was run: as §1

[3] = target: HSF1 (Homo sapiens, UniProt Q00613 1-529); conditions: protein: recombinant; tags: N-terminal GST; chain copies: 3; dsDNA, one strand shown
HSF1, sequence (Q00613 whole entry): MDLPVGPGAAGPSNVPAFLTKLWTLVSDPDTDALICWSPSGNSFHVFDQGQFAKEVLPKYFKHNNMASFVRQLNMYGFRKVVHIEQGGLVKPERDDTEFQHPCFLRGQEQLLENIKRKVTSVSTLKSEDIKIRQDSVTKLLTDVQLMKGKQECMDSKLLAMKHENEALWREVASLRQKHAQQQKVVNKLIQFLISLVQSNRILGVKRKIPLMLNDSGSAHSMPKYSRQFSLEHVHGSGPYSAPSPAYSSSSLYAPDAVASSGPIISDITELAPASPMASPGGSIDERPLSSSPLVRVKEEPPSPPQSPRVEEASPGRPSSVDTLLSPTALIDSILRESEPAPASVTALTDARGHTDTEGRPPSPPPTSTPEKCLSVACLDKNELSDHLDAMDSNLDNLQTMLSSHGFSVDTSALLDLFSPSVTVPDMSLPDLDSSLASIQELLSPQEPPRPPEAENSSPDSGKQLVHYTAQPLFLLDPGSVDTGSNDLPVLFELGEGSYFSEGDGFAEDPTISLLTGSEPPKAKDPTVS
How it was run: as §1

[4] = target: T2, SPIC (Homo sapiens, UniProt Q8N5J4 1-248); conditions: protein: recombinant; tags: N-terminal GST; dsDNA, one strand shown
T2 sequence: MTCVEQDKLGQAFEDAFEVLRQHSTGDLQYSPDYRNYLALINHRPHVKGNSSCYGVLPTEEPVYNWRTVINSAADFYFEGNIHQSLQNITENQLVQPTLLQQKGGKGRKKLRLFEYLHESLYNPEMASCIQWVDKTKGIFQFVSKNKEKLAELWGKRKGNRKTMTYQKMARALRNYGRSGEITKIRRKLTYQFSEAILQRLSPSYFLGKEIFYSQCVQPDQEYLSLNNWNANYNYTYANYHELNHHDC
How it was run: as §1

[5] = target: ELF4 (Homo sapiens, UniProt Q99607 1-663); conditions: protein: recombinant; tags: N-terminal GST; dsDNA, one strand shown
ELF4, sequence (Q99607 whole entry): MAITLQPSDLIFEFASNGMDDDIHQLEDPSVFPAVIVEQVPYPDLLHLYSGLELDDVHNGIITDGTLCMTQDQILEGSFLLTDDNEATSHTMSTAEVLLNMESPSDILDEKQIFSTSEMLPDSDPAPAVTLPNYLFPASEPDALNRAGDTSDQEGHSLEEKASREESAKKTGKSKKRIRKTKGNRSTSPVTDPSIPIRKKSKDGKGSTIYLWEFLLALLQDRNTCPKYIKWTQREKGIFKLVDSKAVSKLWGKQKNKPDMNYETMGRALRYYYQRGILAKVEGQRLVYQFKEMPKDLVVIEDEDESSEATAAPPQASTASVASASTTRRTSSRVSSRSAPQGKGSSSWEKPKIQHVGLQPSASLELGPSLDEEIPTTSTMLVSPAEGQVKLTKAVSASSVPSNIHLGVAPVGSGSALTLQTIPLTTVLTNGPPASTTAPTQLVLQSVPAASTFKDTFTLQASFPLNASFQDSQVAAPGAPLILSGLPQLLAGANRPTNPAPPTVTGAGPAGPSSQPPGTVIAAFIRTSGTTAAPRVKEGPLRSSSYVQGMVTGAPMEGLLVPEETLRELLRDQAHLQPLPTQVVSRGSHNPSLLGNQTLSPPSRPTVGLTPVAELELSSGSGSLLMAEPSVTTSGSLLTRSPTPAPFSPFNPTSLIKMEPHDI
How it was run: as §1

[6] = target: T3, ELK4 (Homo sapiens, UniProt P28324-2 1-405); conditions: protein: recombinant; tags: N-terminal GST; dsDNA, one strand shown
T3 sequence: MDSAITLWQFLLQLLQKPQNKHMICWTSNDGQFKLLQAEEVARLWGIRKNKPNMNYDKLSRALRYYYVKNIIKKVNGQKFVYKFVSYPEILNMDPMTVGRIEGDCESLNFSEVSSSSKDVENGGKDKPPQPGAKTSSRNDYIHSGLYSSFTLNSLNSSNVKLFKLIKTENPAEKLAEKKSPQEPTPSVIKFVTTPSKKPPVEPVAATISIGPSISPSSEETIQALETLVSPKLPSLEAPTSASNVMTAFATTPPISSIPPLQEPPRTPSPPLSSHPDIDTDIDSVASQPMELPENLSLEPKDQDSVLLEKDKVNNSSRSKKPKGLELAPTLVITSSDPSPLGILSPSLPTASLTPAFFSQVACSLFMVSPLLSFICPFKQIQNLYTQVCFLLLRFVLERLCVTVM
How it was run: as §1

[7] = target: T4, ETV2 (Homo sapiens, UniProt O00321 1-342); conditions: protein: recombinant; tags: N-terminal GST; dsDNA, one strand shown
T4 sequence: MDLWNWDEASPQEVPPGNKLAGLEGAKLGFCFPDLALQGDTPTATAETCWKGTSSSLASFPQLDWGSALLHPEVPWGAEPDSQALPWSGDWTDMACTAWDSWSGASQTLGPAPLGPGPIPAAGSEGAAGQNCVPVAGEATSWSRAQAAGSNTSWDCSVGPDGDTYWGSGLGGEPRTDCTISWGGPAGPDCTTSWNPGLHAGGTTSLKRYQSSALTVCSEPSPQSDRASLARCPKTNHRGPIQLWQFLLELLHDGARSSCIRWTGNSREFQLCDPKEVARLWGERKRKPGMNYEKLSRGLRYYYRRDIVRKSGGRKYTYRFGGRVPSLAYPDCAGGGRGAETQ
How it was run: as §1

[8] = target: T5, ELF3 (Homo sapiens, UniProt P78545 1-371); conditions: protein: recombinant; tags: N-terminal GST; dsDNA, one strand shown
T5 sequence: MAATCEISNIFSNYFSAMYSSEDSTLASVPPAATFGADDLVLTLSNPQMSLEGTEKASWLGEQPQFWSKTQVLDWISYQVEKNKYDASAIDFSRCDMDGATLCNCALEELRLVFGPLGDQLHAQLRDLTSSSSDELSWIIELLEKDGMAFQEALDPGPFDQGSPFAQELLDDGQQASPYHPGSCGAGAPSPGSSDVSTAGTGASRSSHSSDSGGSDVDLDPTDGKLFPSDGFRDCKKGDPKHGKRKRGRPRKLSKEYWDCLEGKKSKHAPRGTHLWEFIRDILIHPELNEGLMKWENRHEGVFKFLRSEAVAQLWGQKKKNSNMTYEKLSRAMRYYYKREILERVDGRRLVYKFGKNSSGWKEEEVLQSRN
How it was run: as §1

[9] = target: CRX (Homo sapiens, UniProt O43186 1-299); conditions: protein: recombinant; tags: N-terminal GST; dsDNA, one strand shown
CRX, sequence (O43186 whole entry): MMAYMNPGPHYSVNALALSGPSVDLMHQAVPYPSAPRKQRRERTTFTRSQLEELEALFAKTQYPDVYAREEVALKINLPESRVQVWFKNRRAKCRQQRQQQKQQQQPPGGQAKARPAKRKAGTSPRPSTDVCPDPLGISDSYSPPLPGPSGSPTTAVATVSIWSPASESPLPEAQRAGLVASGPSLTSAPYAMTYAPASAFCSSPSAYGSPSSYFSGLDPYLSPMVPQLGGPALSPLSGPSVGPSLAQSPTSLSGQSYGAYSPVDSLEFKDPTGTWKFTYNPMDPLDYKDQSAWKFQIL
How it was run: as §1

[10] = target: ETV1 (Homo sapiens, UniProt P50549 1-477); conditions: protein: recombinant; tags: N-terminal GST; dsDNA, one strand shown
ETV1, sequence (P50549 whole entry): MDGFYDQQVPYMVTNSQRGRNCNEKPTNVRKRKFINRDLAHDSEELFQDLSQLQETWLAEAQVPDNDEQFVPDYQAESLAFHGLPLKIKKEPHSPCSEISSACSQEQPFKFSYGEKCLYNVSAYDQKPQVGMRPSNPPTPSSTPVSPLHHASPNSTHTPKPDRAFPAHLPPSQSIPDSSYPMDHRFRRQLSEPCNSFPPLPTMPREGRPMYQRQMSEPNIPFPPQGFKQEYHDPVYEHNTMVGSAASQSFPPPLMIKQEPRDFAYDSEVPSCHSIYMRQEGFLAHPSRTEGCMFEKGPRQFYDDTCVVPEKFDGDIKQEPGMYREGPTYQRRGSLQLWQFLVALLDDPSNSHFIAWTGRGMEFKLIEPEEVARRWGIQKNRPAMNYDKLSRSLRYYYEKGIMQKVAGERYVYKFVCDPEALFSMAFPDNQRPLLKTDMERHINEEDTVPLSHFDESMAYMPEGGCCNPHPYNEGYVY
How it was run: as §1

## GAATTT
[1]
  binding signal: 1.19 fold enrichment (6-mer frequency, TF over GST control)
[2]
  binding signal: 1.26 fold enrichment (6-mer frequency, TF over GST control)
[3]
  binding signal: 1.7 fold enrichment (6-mer frequency, TF over GST control)
[4]
  binding signal: 1.39 fold enrichment (6-mer frequency, TF over GST control)
[5]
  binding signal: 1.25 fold enrichment (6-mer frequency, TF over GST control)
[6]
  binding signal: 1.31 fold enrichment (6-mer frequency, TF over GST control)
[7]
  binding signal: 1.14 fold enrichment (6-mer frequency, TF over GST control)
[8]
  binding signal: 1.13 fold enrichment (6-mer frequency, TF over GST control)
[9]
  binding signal: 1.39 fold enrichment (6-mer frequency, TF over GST control)
[10]
  binding signal: 1.24 fold enrichment (6-mer frequency, TF over GST control)
